This is a sample that favours compounds with a hit; in the whole collection about 5% have one here.
CHT inh = inhibitors of human choline transporter CHT | actives 0.86% (n = 310,000) | AID 488975, 2010 | High affinity choline transporter 1 (Homo sapiens), Q9GZV3 | B-score at 10 µM | CHT-expressing cells, membrane potential dye, choline response; hits give low values;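 active means B-score over 3 SD under the library average, and starting fluorescence ratio not unusually high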;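 further: choline stimulus applied at its EC90 after an EC20 pre-addition; B-score computed on integrated fluorescence ratio after choline addition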
ALR H2O2 inh = inhibitors of human ALR sulfhydryl oxidase, primary screen, biochemical, H2O2 detection, HRP-luminol luminescence, single point | actives 3.8% (n = 290,000) | purified ALR, DTT oxidation | FAD-linked sulfhydryl oxidase ALR (Homo sapiens), P55789 | inhibition, % (test concentration not listed) | AID 485317, 2010;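 active means mean replicate inhibition above about 79%, with every replicate also reaching it, limit read from the data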
PREPL inhibitor = PREPL enzyme inhibitors, primary screen, biochemical, fluorescence polarization; inhibition, % at 5.96 µM; AID 2751, 2010; Prolyl endopeptidase-like (Homo sapiens), Q4J6C6; actives 0.68% (n = 320,000); recombinant PREPL, fluorescence polarization activity-based probe; in the data active means inhibition above about 43%
AI-2 QS modul = Vibrio harveyi AI-2 quorum sensing modulators, primary screen, JMH597 strain, luminescence/OD600 ratio | Vibrio harveyi JMH597 AI-2 luminescence/OD600 ratio, 9 h; hits give low values; strain lacks LuxN and CqsS sensors; 0 = neutral-control median | activity change, % at 7.5 µM | actives 0.4% (n = 300,000); in the data active means activity change below about -75%, passing the limit was not always enough;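 further: luminescence divided by OD600 gain over 9 h not by final OD600 alone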
CHT allo act = CHT positive allosteric modulators, primary screen, cell-based, membrane potential dye, choline EC20; High affinity choline transporter 1 (Homo sapiens), Q9GZV3; CHT-expressing cells; hits give high values; LV-AA mutant CHT in HEK293 cells; B-score at 10 µM; actives 0.49% (n = 310,000);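 active means initial fluorescence not abnormally high and integrated response B-score, plate-corrected, over 3 SD above library mean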
Numbers stand for hits; n = inactive; x = no result given.

SMILES	CHT inh	ALR H2O2 inh	PREPL inhibitor	AI-2 QS modul	CHT allo act
O=C1/C(=C/c2ccc(O)cc2)SC(=S)N1CC1CCCO1 (centres undefined)	n	99	n	n	n
O=C(CSCc1ccco1)c1ccc(Cl)s1	n	98.0	n	n	n
Cn1c(=O)c2c(-c3ccccc3)n(-n3cnnc3)cc2n(C)c1=O	n	96	n	n	n
NC(=O)CNC(=O)[C@@H]1CC2(CC(c3ccc(Cl)cc3)=NO2)CN1C(=O)c1ccc(Br)cc1 (some centres undefined)	n	n	n	n	n
Cc1ccc(N(CC(=O)NC(C)(C)C)C(=O)CS(=O)CC(=O)Nc2ccc3c(c2)OCO3)cc1 (centres undefined)	n	n	n	n	n
CCN(CC)S(=O)(=O)c1ccc(NC(=O)Cc2cccs2)cc1	n	n	n	n	n
O=C(NCC(=O)N(c1ccccc1F)C(C(=O)NC1CCCC1)c1ccncc1)c1ccco1 (centres undefined)	n	x	n	n	n
N#C/C(=C\c1ccc(O)c(O)c1)C(=O)NCCc1ccccc1	n	98.5	n	x	n
CC1=NN(C(N)=S)C(=O)C1N=Nc1cccc(Cl)c1 (centres undefined)	n	90	n	n	n
N=c1c2c3c(sc2ncn1Cc1ccco1)CCCCC3	n	92.2	n	n	n
CC(C)N1CSC(=S)N(Cc2ccccc2)C1	n	n	n	n	n
CCCc1cc(-c2n[nH]c(=S)n2C(C)c2ccccc2)cs1 (centres undefined)	n	n	n	n	n
Cc1ccc(NC2Nc3cc(C)nn3S2)c(C)c1 (centres undefined)	n	87	n	n	n
CCOc1cc(/C=N/N=C2/NC(=O)C(CC(=O)O)S2)ccc1OCc1ccccc1Cl (centres undefined)	n	98	n	n	n
COC(=O)CCS(=O)(=O)c1nc(-c2ccccc2)cc(C(F)(F)F)n1	n	97.7	n	n	n
Nc1nnc(SCC(=O)c2ccc([N+](=O)[O-])cc2)s1	n	97.8	n	n	n
CS(=O)(=O)N(CC(=O)Nc1cccc(Br)c1)Cc1ccccc1	n	n	x	n	n
O=C(CSc1nc(O)cc(=O)n1C1CCCC1)Nc1cccc(Cl)c1Cl	n	99	n	n	n
CCCNC(=O)CS(=O)Cc1nc(-c2ccccc2C)oc1C (centres undefined)	n	99.3	n	n	n
Nc1ccc2nc(SCc3cccc(F)c3)sc2c1	n	99	n	n	n
COc1ccccc1OCc1ccc(C(=O)Nc2cc(OC)c(OC)c(OC)c2)o1	n	n	x	n	n
COc1ccccc1C(=O)CSc1n[nH]c(N)n1	n	n	n	n	n
CCN(CC)c1ncnc2c1cnn2Cc1ccc(Cl)cc1	n	n	n	n	n
Cc1ccc2nc(/C(C#N)=C/c3ccc(-c4cccc([N+](=O)[O-])c4)o3)[nH]c2c1	n	n	n	x	n
Cc1ccccc1Nc1c(-c2ccccn2)nc2c(C)cccn12	n	x	n	n	n
SMILES	CHT inh	ALR H2O2 inh	PREPL inhibitor	AI-2 QS modul	CHT allo act
COc1cc(N)ccc1NC(=O)c1cccs1	n	99	n	n	n
CCc1nc(SCC(=O)N2CCOCC2)c2c(=O)n(C)c(=O)n(C)c2n1	n	n	n	n	n
CN(C(=O)COC(=O)CNC(=O)c1cccs1)c1c(N)n(Cc2ccccc2)c(=O)[nH]c1=O	x	n	n	x	x
NS(=O)(=O)c1ccc(Nc2c([N+](=O)[O-])cncc2[N+](=O)[O-])cc1	n	n	n	-93	n
Cc1cccc(Cn2nnc3ccccc32)c1O	n	90	n	n	n
O=C(C1CCCC1)N1CCCC(Nc2ccccc2)C1 (centres undefined)	n	99.1	n	n	n
CC1(C)Cc2ccccc2C2=NNC(=O)C2=N1	n	99	n	n	n
COc1ccccc1-c1nnc(SC/C(O)=C(\C#N)c2nc3ccccc3[nH]2)n1C1CCCCC1	n	n	n	n	n
Fc1ccc(Nc2nc(N3CCOCC3)c3ccccc3n2)cc1	n	93	n	n	n
O=C(C[C@@H]1C/C=C\C[C@H](Cc2ccc(F)cc2)C(=O)OC[C@@H](Cc2c[nH]c3ccccc23)NC1=O)NCCO	x	n	n	x	x
